# Assay results from PubChem BioAssay (NCATS).
# Several values for one entry are separate records, joined by “and”; a condition that tells them apart may be missing. Identical values can stand only once. Records with an inconclusive call do not appear. A call without a number means that no potency is given here. Activity calls are given as the source filed them. Unless noted, calls come from the whole dose curve; as a rule, active = well fitted cell-killing curve with a large enough effect; inconclusive = small, poorly fitted or top-dose-only effect; inactive = flat fitted curve, though single readings scatter.
# Tests used:
# [1] = Cell Viability - LYMP2-002 (AID 977);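 note: series mostly up to about 92 µM; compound exposure lasted 24 h at 37 °C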
# In short: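 Human lymphoblastoid LYMP2-002 cells, 2500 per well, exposed to compounds for 24 h at 37 C in complete medium; viability read as intracellular ATP by CellTiter-Glo luminescence, AC50 from Hill fits.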
# [2] = Cell Viability - LYMP2-006 (AID 978); note: series mostly up to about 92 µM; nearly all actives have a fitted effect of over 60% in size
# In short: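 Concentration-dependent loss of intracellular ATP in a human lymphoblastoid line after 24 hr treatment at 37 C was measured by CellTiter-Glo luminescence, with AC50 values obtained from standard Hill-equation modelling.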
# [3] = Cell Viability - LYMP2-008 (AID 980); note: nearly all actives have a fitted effect of over 60% in size
# In short: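 Acute cytotoxicity is scored as concentration-dependent loss of cellular ATP in a human lymphoblastoid line after 24 hr treatment at 37 C. ATP is quantified by luciferase luminescence.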
# [4] = Cell Viability - LYMP2-010 (AID 981); note: nearly all actives have a fitted effect of over 55% in size
# In short: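 Acute toxicity is scored as a concentration-dependent loss of cellular ATP in human lymphoblastoid cells after 24 hr compound exposure in complete medium. Tetraoctylammonium bromide is the positive control.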
# [5] = Cell Viability - LYMP2-012 (AID 982);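 note: cellular ATP by luciferase luminescence where a drop means cytotoxicity; cells exposed to compound for one day before reading; nearly all actives have a fitted effect of over 55% in size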
# [6] = Cell Viability - LYMP2-014 (AID 983); note: series mostly up to about 92 µM; nearly all actives have a fitted effect of over 50% in size
# In short: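 Decrease in intracellular ATP after 24 hr treatment at 37 C, measured by luciferase luminescence, indicated cytotoxicity. Concentration-response data were fitted with the standard Hill equation to give AC50.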
# [7] = Cell Viability - LYMP2-016 (AID 984); note: nearly all actives have a fitted effect of over 55% in size
# In short: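 Acute toxicity in a Coriell human lymphoblastoid line is scored as loss of intracellular ATP over 24 h of treatment in complete medium. CellTiter-Glo signal is fitted across concentrations with the Hill equation to give AC50.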
# [8] = Cell Viability - LYMP2-018 (AID 985);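 note: compound exposure lasted 24 hr at 37 °C; nearly all actives have a fitted effect of over 50% in size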
# In short: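 Acute cytotoxicity is scored as a concentration-dependent drop in intracellular ATP after 24 hr exposure of the lymphoblastoid line in complete culture medium, measured by luciferase luminescence. Potency is expressed as AC50 from Hill modelling.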
# [9] = Cell Viability - LYMP2-020 (AID 986); note: series mostly up to about 92 µM; nearly all actives have a fitted effect of over 55% in size
# In short: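 Acute cytotoxicity in a human lymphoblastoid line is scored as a concentration-dependent fall in cellular ATP after 24 hr at 37 C in complete medium. The positive control is tetraoctylammonium bromide, and potency is given as Hill-fit AC50.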
# [10] = Cell Viability - LYMP2-022 (AID 987); note: nearly all actives have a fitted effect of over 55% in size
# In short: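 Acute toxicity in a human lymphoblastoid line is scored as decreased intracellular ATP after 24 hr compound treatment at 37 C. ATP is measured by CellTiter-Glo luminescence; curves are fitted with the Hill equation to give AC50.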
# [11] = Cell Viability - LYMP2-024 (AID 988); note: nearly all actives have a fitted effect of over 60% in size
# In short: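 Acute toxicity is measured as concentration-dependent loss of intracellular ATP in a human lymphoblastoid line treated 24 hours at 37 C. Luciferase luminescence quantifies ATP; AC50 values come from standard Hill-equation modelling.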
# [12] = Cell Viability - LYMP2-026 (AID 989); note: nearly all actives have a fitted effect of over 50% in size
# In short: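 Concentration-dependent loss of intracellular ATP in human lymphoblastoid cells after 24 hr at 37 C, quantified by luciferase luminescence. AC50 derived from standard Hill equation.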
# [13] = Cell Viability - LYMP1-002 - Assay at 40 hr (AID 994); note: nearly all actives have a fitted effect of over 60% in size
# In short: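 Viability in the human lymphoblastoid line was measured as intracellular ATP via CellTiter-Glo after 40 hr compound exposure. Tetraoctylammonium bromide served as positive control.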
# [14] = target: Estrogen receptor (Homo sapiens) (UniProt P03372); experiment: qHTS assay for small molecule antagonists of estrogen receptor alpha signaling (AID 588513; active = well fitted curve in the direction sought with a large enough effect in the signal ratio, with a control signal flat, not every such curve was filed as active; the % refers to the signal ratio)
# In short: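 Cells were plated at 5000/well and incubated 4 h at 37 C. Compounds were added as 1:2 dilution series, duplicates. 17-beta-estradiol (0.5nM final) was added for 18 h before CCF4 detection.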
# [15] = target: Estrogen receptor (Homo sapiens) (UniProt P03372); experiment: qHTS assay for small molecule agonists of estrogen receptor alpha signaling (AID 588514; calls by dose curve; note: potency is the fitted concentration of half-maximal effect; nearly all actives have a fitted effect of over 70% in size)
# In short: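 Reporter-gene assay. […] controls beta-lactamase in HEK 293 GripTite cells; after 18 hrs with compound, CCF4 substrate is added for 2 hrs and fluorescence is read.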
# [16] = target: Bile acid receptor (Homo sapiens) (UniProt Q96RI1); experiment: qHTS assay for small molecule antagonists of farnesoid X receptor signaling (AID 588526; calls by dose curve)
# In short: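 Antagonist mode: titrated compounds tested against chenodeoxycholic acid stimulation (normalized to 50 uM CDCA and DMSO) in GeneBLAzer HEK293T cells for 16 h. Beta-lactamase read by CCF4 fluorescence; IC50 from Hill fits.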
# [17] = target: Glucocorticoid receptor (Homo sapiens) (UniProt P04150); experiment: qHTS assay for small molecule antagonists of glucocorticoid receptor signaling (AID 588533; active = well fitted inhibition curve with a large enough effect in the signal ratio, with a control signal flat, not every such curve was filed as active; the % refers to the signal ratio;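 note: cells stimulated with 2 nM dexamethasone as agonist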)
# In short: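 Antagonist-mode qHTS: compound titrations added to GRE-bla HeLa cells, then dexamethasone 2 nM final; 18 h, 37 C. CCF4 FRET fluorescence normalized to dexamethasone and DMSO; IC50 from Hill fit.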
# [18] = qHTS assay for small molecule antagonists of peroxisome proliferator-activated receptor delta signaling (AID 588535); conditions: HEK293T PPARd-UAS-bla, beta-lactamase FRET ratio, 18 h; 460 nm channel;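 note: cells co-treated with a PPAR-delta agonist as stimulator during compound exposure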
# In short: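 Cells were seeded at 4000 per well in assay medium containing 2% charcoal/dextran FBS and held 5 hrs at 37 C. Compounds were then added for 18 hrs. CCF4 substrate was applied for 2 hrs at room temperature before fluorescence reading.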
# [19] = target: Peroxisome proliferator-activated receptor gamma (Homo sapiens) (UniProt P37231); experiment: qHTS assay for small molecule agonists of peroxisome proliferator-activated receptor gamma signaling (AID 588536; active = well fitted curve in the direction sought with a large enough effect in the signal ratio, with a control signal flat, not every such curve was filed as active; the % refers to the signal ratio)
# In short: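 GeneBLAzer PPAR-gamma-UAS-bla HEK293 cells in 1% charcoal/dextran-treated FBS medium were treated 16 h at 37 C with compounds. Beta-lactamase activity was read by CCF4 ratio (460/530 nm). Response was normalized to 2 uM rosiglitazone (100%) and DMSO, then Hill-fitted for EC50 and efficacy.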
# [20] = target: Peroxisome proliferator-activated receptor gamma (Homo sapiens) (UniProt P37231); experiment: qHTS assay for small molecule antagonists of peroxisome proliferator-activated receptor gamma signaling (AID 588537; active = well fitted inhibition curve with a large enough effect in the signal ratio, with a control signal flat, not every such curve was filed as active; the % refers to the signal ratio;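 note: reporter cells co-stimulated with 50 nM rosiglitazone agonist during compound treatment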)
# In short: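 Step one: plate 3000 HEK293 UAS-bla cells per well in medium with 1% stripped serum and hold 6-6.5 h at 37 C. Step two: add compound and 50 nM agonist for 16 h. Step three: CCF4 loading, fluorescence read.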
# [21] = target: Vitamin D3 receptor (Homo sapiens) (UniProt P11473); experiment: qHTS assay for small molecule agonists of vitamin D receptor signaling (AID 588543; calls by dose curve)
# In short: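 qHTS in agonist mode: compound titrations stimulate a VDR-driven β-lactamase reporter in HEK293T cells over 16 h at 37 °C. Response normalized to 50 nM 1α,25-dihydroxyvitamin D3 = 100%, DMSO = 0%; Hill fitting gives EC50 and maximal response.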
# Peroxisome proliferator-activated receptor gamma (Homo sapiens), sequence (P37231 whole entry, looked up): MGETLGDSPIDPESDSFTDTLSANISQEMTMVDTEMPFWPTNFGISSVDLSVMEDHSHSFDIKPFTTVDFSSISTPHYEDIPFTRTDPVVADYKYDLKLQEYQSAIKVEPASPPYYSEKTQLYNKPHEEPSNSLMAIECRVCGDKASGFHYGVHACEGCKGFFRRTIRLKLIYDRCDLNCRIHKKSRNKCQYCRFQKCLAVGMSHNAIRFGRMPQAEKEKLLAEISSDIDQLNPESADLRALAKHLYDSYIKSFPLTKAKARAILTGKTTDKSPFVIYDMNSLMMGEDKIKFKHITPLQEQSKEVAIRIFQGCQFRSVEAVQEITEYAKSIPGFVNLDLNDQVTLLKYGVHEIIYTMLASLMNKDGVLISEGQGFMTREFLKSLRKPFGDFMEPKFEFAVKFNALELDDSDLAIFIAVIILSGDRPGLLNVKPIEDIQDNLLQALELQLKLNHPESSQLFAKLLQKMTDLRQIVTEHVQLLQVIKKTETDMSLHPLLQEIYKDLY
# Vitamin D3 receptor (Homo sapiens), sequence (P11473 whole entry, looked up): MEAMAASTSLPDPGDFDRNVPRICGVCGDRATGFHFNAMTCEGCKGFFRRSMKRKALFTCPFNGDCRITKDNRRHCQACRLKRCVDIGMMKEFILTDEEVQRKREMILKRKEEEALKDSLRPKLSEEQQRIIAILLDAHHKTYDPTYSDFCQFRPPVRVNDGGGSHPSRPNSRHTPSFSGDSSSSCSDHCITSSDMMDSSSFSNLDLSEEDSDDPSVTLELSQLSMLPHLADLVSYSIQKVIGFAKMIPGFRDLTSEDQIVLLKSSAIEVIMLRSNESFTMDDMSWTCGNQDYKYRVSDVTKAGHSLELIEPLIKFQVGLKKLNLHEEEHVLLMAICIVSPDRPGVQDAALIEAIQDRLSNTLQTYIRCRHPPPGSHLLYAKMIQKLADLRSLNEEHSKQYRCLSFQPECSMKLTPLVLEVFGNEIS
# Glucocorticoid receptor (Homo sapiens), sequence (P04150 whole entry, looked up): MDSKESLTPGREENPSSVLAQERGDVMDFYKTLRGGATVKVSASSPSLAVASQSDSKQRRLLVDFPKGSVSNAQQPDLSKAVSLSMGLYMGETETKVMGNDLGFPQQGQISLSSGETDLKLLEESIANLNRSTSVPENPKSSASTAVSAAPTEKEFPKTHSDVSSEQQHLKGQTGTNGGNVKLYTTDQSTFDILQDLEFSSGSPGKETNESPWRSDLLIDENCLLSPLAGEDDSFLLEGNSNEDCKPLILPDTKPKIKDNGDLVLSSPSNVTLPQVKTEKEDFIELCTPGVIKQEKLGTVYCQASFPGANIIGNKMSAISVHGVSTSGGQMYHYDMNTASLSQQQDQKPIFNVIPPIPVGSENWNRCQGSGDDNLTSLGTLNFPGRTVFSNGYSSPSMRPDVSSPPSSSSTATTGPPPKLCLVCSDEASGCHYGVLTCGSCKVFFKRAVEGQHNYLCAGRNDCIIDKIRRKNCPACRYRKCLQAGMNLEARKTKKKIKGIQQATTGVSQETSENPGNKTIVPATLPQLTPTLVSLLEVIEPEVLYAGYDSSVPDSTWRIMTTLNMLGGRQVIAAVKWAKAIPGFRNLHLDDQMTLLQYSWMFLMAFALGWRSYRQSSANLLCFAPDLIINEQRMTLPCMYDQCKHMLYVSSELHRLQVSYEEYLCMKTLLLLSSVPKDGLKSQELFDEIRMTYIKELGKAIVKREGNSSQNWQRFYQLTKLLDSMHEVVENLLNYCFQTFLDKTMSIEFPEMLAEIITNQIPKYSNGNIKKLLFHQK
# Estrogen receptor (Homo sapiens), sequence (P03372 whole entry, looked up): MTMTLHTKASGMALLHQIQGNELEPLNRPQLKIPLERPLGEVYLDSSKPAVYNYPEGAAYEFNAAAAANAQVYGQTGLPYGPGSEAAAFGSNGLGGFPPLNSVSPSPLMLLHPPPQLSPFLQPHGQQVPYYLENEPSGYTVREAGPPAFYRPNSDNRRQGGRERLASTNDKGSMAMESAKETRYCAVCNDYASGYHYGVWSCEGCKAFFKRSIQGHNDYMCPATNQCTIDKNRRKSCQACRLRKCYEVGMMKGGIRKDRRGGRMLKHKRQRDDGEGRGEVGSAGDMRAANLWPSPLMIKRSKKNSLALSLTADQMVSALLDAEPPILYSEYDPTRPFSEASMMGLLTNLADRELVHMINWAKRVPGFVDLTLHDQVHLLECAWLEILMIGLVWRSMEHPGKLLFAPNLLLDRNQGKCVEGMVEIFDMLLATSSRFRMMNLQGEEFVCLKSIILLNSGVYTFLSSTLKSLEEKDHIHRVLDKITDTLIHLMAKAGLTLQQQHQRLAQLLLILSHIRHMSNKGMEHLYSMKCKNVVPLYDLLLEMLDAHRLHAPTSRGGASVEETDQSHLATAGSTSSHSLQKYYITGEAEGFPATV
# Bile acid receptor (Homo sapiens), sequence (Q96RI1 whole entry, looked up): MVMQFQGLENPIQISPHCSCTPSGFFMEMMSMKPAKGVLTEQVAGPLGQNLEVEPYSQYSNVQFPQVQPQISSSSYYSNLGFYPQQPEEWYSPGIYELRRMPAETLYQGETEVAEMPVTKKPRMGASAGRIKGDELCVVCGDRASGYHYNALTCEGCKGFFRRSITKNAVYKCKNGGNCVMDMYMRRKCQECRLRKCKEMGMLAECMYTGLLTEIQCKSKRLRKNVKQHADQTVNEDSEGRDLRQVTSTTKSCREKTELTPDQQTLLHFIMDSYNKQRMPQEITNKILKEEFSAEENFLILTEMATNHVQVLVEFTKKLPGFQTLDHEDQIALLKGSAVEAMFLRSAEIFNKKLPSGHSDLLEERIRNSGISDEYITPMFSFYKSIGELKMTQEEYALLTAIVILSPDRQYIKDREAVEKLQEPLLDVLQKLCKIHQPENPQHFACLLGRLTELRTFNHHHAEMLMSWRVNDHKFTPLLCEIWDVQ
compound,measurement,setting,value
CC(CCC(=O)O)(c1ccc(O)cc1)c1ccc(O)cc1,Potency,[1],inactive
same,Potency,[2],inactive
same,Potency,[3],inactive
same,Potency,[4],inactive
same,Potency,[5],inactive
same,Potency,[6],inactive
same,Potency,[7],inactive
same,Potency,[8],inactive
same,Potency,[9],inactive
same,Potency,[10],inactive
same,Potency,[11],inactive
same,Potency,[12],inactive
same,Potency,[13],inactive
same,outcome,[14],inactive
same,Potency,[15],12.6 µM (active)
same,Potency,[16],inactive
same,Potency,[17],inactive
same,max response,[18],-42.6% and 42.4%
same,outcome,[19],inactive
same,Potency,[20],inactive
same,Potency,[21],inactive
